aSyn 5UTR act – Activators via SNCA 5'UTR binding, MLPCN; alpha-synuclein 5'UTR reporter, activators screen; activity score, % (tested at 7.5 µM), hits read low; hit rate 7.1% among 300,000; AID 1814; in the data active = activity score below about -60%
Numbers without * were called inactive. A selection follows.

SMILES	aSyn 5UTR act
Nc1ccc2nc(SCC(=O)Nc3ccc(N4CCOCC4)c(Cl)c3)sc2c1	-174*
N/C(=N\OC(=O)c1ccc2ccccc2c1)c1ccc(Br)cc1	-103*
O=C(Nc1nccs1)c1ccc(-c2ccc([N+](=O)[O-])cc2)o1	-141*
Clc1ccc(-c2cn3cccnc3n2)cc1Cl	-193*
Oc1ccc(Br)cc1/C=N/N1CCCCC1	-221*
CCOc1cccc(C=Nc2cc(C)cc(C)c2O)c1O	-85*
Brc1ccc(-c2csc(NC3=NCCCCC3)n2)cc1	-138*
Cc1ccc(Nc2nc(CSc3nnnn3C)cs2)cc1	-103*
O=C1N=C(N2CCOCC2)SC1=C1CCCCC1	-85*
Cc1ccc(-c2nc(N=Nc3ccc(O)cc3)n[nH]2)cc1	-182*
Cc1nnn(-c2nonc2N)c1C(=O)N/N=C/c1ccccc1O	68
CCN(CC)CCCNC(=S)N1CCN(c2nc(-c3ccc(F)cc3)cs2)CC1	133
O=C1C2C3C=CC(C3)C2C(=O)N1/N=C/c1ccc(-c2ccccc2[N+](=O)[O-])o1 (stereo unspecified)	-77*
CCCn1cnc2c(cnn2-c2ccc(F)cc2)c1=O	-115*
CCc1ccc(C(=O)NC2CCCCC2)s1	-82*
O=C(Oc1c(CN2CCOCC2)cc(Cl)c2cccnc12)c1ccccc1F	106
COc1cc(-c2noc(C)c2C#Cc2ccsc2)cc(OC)c1OC	69
CC(C)Oc1cccc(C(=O)NC(=S)Nc2ccccc2)c1	-90*
O=C(NC(=S)Nc1ccccc1)c1cccs1	-147*
COc1ccc2c(c1)C1=NN(/C(C)=C\C(C)=O)C(c3ccccc3)C1CC2 (stereo unspecified)	-141*
Cc1cc(C(=O)OCC(=O)NCc2ccco2)c(C)n1-c1ccc(F)cc1	80
C/C(=N/NC(=O)c1ccoc1C)C12CC3CC(CC(C3)C1)C2	-158*
COc1ccc(-n2cc(-c3ccc(Cl)cc3)[nH]c2=S)cc1	-91*
NC(=O)c1ccsc1NC(=O)c1ccc(S(=O)(=O)N2CCCC2)cc1	-103*
O=C(OCC(=O)c1c[nH]c2ccccc12)c1ccc(Br)o1	-130*
SMILES	aSyn 5UTR act
Cc1ccc2c(CC(=O)NCc3ccco3)coc2c1C	-95*
O=[N+]([O-])c1nn(-c2ccc3c(c2)OCCO3)n(O)c1=NCc1ccc(F)cc1Cl	-140*
CCc1ccc(NC(=O)c2ccccc2Br)cc1	-144*
Nc1nc(-c2ccc3ccccc3c2)cs1	-193*
CN(c1ccc(C(=O)Nc2cccc(O)c2)cc1)S(=O)(=O)c1ccccc1	-105*
O=C(O)COn1c(-c2ccc(Cl)cc2)nc2ccc(Cl)cc21	-123*
COc1ccc(CSc2nc3ccccc3[nH]2)cc1	-189*
CSc1ccc(-c2sc(Nc3ccccc3)n[n+]2-c2ccc(F)cc2)cc1	-143*
CC(C)N1CCc2c(sc(NC(=O)c3ccc([N+](=O)[O-])o3)c2C(N)=O)C1	104
O=C(c1cccs1)N(C(=O)c1cccs1)c1ccc(Br)cn1	-144*
Cc1cccc(NC(=O)c2ccc(OCC3CCCO3)cc2)c1C (stereo unspecified)	-70*
O=[N+]([O-])c1cccnc1NCCc1ccccc1	-159*
Fc1cccc(/C=N/NC(=S)Nc2ccccc2Cl)c1	-231*
Fc1ccc(Nc2nc(-c3cccnc3)cs2)cc1	-265*
Fc1cccc(Cl)c1CN1CCN(c2nc3ccccc3s2)CC1	-198*
O=C(COc1ccccc1Cl)Nc1ccc2c(c1)OCO2	-145*
Cc1cccc2[nH]c(-c3ccc(NC(=O)c4ccco4)cc3)nc12	-225*
O=C(Nc1cc(-c2ccccc2)[nH]n1)c1ccc(Cl)cc1	-124*
N/C(=N\OC(=O)/C=C/c1ccccc1)c1cccnc1	-159*
CC1CCCCN1CCNC(=O)c1ccc2c(=O)n(CCc3ccccc3)c(=O)[nH]c2c1 (stereo unspecified)	-79*
CCOc1cc(/C=N\Nc2nc(Nc3ccccc3)nc(N3CCOCC3)n2)ccc1OC(=O)c1ccco1	-91*
COc1ccc(-n2ncc3c(NCc4ccc5c(c4)OCO5)ncnc32)cc1	-109*
COc1ccc(-c2cc(C(=O)N3CCCCC3)no2)cc1OC	-112*
Fc1cccc(NC(=S)NCCc2ccccc2)c1	-71*
CN(C)CCN(C(=O)c1ccc2c(c1)OCCO2)c1nc2cc3c(cc2s1)OCO3	-77*
SMILES	aSyn 5UTR act
CCSc1nnc(NC(=O)COc2ccccc2[N+](=O)[O-])s1	-114*
O=[N+]([O-])c1ccccc1/C=N/OCc1ccccc1	-167*
Cc1cccc(OCc2nc3ccccc3n2C)c1	-140*
CCCNC(=O)c1cc(-c2ccc(Br)cc2)on1	-85*
COc1cc(-c2nc(-c3ccccn3)no2)cc(OC)c1OC	-163*
CCOc1ccc(OCC(=O)NCCS(=O)(=O)N2CCN(c3ccc(F)cc3)CC2)cc1	-72*
Fc1cccc(/C=N/Nc2nccnc2Cl)c1	-106*
Cc1ccc(/C=N/Nc2ncc(Cl)cc2Cl)s1	-148*
COc1ccc(Cl)cc1-c1nc(-c2ccc(NC(=O)c3cccs3)cc2)no1	-120*
CCOC(=O)c1csc(NC(=O)c2ccc3c(c2)OCCO3)n1	-79*
CC(C)CN1C(=O)c2ccc(NC(=O)c3cccs3)cc2C1=O	-129*
CC1CC(=O)NN=C1c1ccc(NCCO)c([N+](=O)[O-])c1 (stereo unspecified)	76
Cc1ccn2cc(CSc3ccccc3)nc2c1	-88*
CC(=O)c1sc(N/N=C/c2cccc(O)c2)nc1C	-338*
COc1ccc(CNC(=O)C(C)Sc2nc3ccccc3c(=O)n2CCCN2CCOCC2)cc1 (stereo unspecified)	38
Cc1csc(NC(=O)CSc2nnc(-c3ccoc3C)o2)n1	-111*
CCCCC(=O)NC(c1ccc(C(C)C)cc1)c1ccc2cccnc2c1O (stereo unspecified)	112
CCN1CCC2(CC1)Oc1c(OC)cccc1C1CC(c3cccnc3)=NN12 (stereo unspecified)	-128*
CC(=O)c1ccc(OCc2cc(C(=O)NCCn3nc(C)cc3C)no2)cc1	-68*
CC(=O)Nc1ccc(-c2csc(-c3cccnc3)n2)cc1	-112*
COc1ccc(-c2nnc(SCC(=O)c3cccs3)o2)cc1	-140*
COc1ccc(Nc2oc(-c3ccccc3)nc2C#N)cc1	-112*
COc1ccc(CNc2nc3ccccc3s2)cc1OC	-141*
O=C(Nc1nnc(C(F)(F)F)s1)C1COc2ccccc2O1 (stereo unspecified)	-69*
CCCC(=O)Nc1ccc(-c2nc3cc(C)c(C)cc3o2)c(O)c1	-129*
SMILES	aSyn 5UTR act
O=C(c1ccc2oc(CCc3ccccc3)nc2c1)N1CC[C@H](O)C1	-134*
O=C(CSc1nccn1-c1ccccc1)Nc1ccc2c(c1)OCO2	-69*
CC(=O)Oc1cc(O)c2c(=O)c(OC(C)=O)c(-c3ccc(OC(C)=O)c(OC(C)=O)c3)oc2c1	-116*
CN(C)c1ccc(C(O)Cc2nc3ccccc3n2C)cc1 (stereo unspecified)	-97*
CCC(C)NC(=O)c1cn(-c2cccc(C)n2)cn1 (stereo unspecified)	-110*
CC1CCc2c(sc(NC(=O)CSc3ncn[nH]3)c2C#N)C1 (stereo unspecified)	91
N#Cc1ccc(CO/N=C/c2ccccc2)cc1	-95*
Cc1ccc2c(c1)C1CN(C)CCC1N2C(=O)Nc1ccc(Cl)cc1 (stereo unspecified)	-66*
Cc1ccc2c(c1)C(c1ccncc1)=NNC(c1ccccc1)=N2	-127*
O=C(CCl)NCc1cc(-c2ccc(Cl)cc2)no1	-65*
Fc1ccc(-c2cn3cc(C(F)(F)F)cc(Cl)c3n2)cc1	-101*
